# Measurements as given in PubChem BioAssay AID620 (Sanford-Burnham Center for Chemical Genomics, 2007).
# About 360 (0.41%) of roughly 87,000 compounds were called active. The sample holds actives, similar compounds and a random draw of the others, so the mix is not that of the screen. A number with no mark means an inactive call. Rule as the data show it: active = cytotoxicity above about 50%; inactive = the rest.
# Experiment: cytotoxicity in HT1080 fibrosarcoma cells, cell-based, fluorescence readout (AID 620);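 also: cells exposed to compound overnight then 4 h with Alamar Blue; 0% = vehicle DMSO and 100% = killing control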
# Conditions: HT1080 viability, at 10 µM, active compounds read high
row,SMILES,cytotoxicity
1,Cc1ccc(NC2=NC3(CCCCC3)N=C(N)N2)c(C)c1,33%
2,Cc1cc(N2CCCC2)nc(-c2ccccc2O)n1,1.6%
3,CS(=O)(=O)N1CCCC(C(=O)NCCCN2CCc3ccccc3C2)C1 (configuration not stated),-1.1%
4,Cc1cc(C(=O)CSc2nnc(-c3cccs3)n2Cc2ccccc2)c(C)n1C,4.7%
5,O=C1c2[nH]nc(-c3ccccc3O)c2C(c2cccc(Cl)c2)N1Cc1ccco1 (configuration not stated),3.9%
6,CCCNC(=O)C1CCN(c2ccc(S(=O)(=O)N3CCOCC3)cc2Cl)CC1,-9.5%
7,COc1ccc(OC)c(S(=O)(=O)N2c3ccccc3CC2C)c1 (configuration not stated),10.1%
8,COCCCNC(=O)CC(NS(=O)(=O)c1ccc(Cl)cc1)c1ccco1 (configuration not stated),-9.5%
9,COc1ccc(Nc2cc(C)nc(N3CCOCC3)n2)cc1,21.5%
10,COc1cccc(-n2c(Cc3cc(=O)[nH]c(=O)[nH]3)nnc2SCC(=O)N2CCCC2)c1,3.9%
11,O=C1NCCCC1C(=O)N1CCN(C(=O)c2ccco2)CC1 (configuration not stated),1.1%
12,COc1cc(C2=NOC(C(=O)NCc3ccccn3)C2)cc(OC)c1OC (configuration not stated),-2.6%
13,CCOC(=O)c1c(C)[nH]c(C(=O)COC(=O)CNC(=O)C2CCCCC2)c1C,0.3%
14,COCCn1c(SCC(=O)NCc2cccs2)nnc1-c1ccc(OC)cc1,7.9%
15,CN(C)c1ccc(-c2nn3c(-c4ccc(Cl)cc4Cl)nnc3s2)cc1,52.2% (active)
16,CSc1nc(-c2ccc(Cl)cc2)nn1S(=O)(=O)c1ccc(Cl)cc1,-13%
17,CC(=O)Oc1ccc(C)cc1-n1nc2ccccc2n1,-18.3%
18,COc1ccc(CNC(=O)Nc2ccc(C)cc2)cc1,-2.8%
19,COc1ccc(C2=NOC(C(=O)NCc3cccs3)C2)cc1 (configuration not stated),7.4%
20,COc1ccc(NC(=O)c2nc3nccc(C)n3n2)cn1,10.5%
21,COC(=O)CNC(=O)[C@@]1(C)C=C[C@@H](Cc2ccccc2)N1C(C)=O,-25%
22,COc1ccc(-c2noc(CN3CCCCC3)n2)cc1OC,11.9%
23,O=C(NCCCN1CCCC1=O)c1cccs1,1.9%

row,SMILES,cytotoxicity
1,COc1ccc(Cl)cc1NC(=O)/C=C\C(=O)O,-3.8%
2,Cn1c(/C=C/c2ccc([N+](=O)[O-])o2)nc2ccccc2c1=O,85.1% (active)
3,COC(=O)c1ccc(NC(=O)COc2ccc(S(=O)(=O)N3CCCCC3)cc2)cc1,-6.1%
4,O=C1CCCN1c1ccc(S(=O)(=O)NCCOc2ccccc2)cc1,-6.1%
5,COc1ccc2c(c1OC)C(=O)N1c3cccc(Cl)c3C(=O)OC21 (configuration not stated),14.4%
6,COc1ccc2c(c1)c(=O)oc1cc(OCC(=O)N3CCCC(C)C3)ccc12 (configuration not stated),-1.8%
7,Cc1cccc(N(C)C(=O)COc2cc(=O)n(C)c3ccccc23)c1,2%
8,CN1CCN(C2=C(Cl)C(=O)C(c3cnc(N4CCCCC4)s3)=C(Cl)C2=O)CC1,37.1%
9,Cc1oc(C(=O)O)cc1COc1ccc2c(C)cc(=O)oc2c1,-7.7%
10,COc1cc(C2=NOC(C(=O)NCc3ccc(F)cc3)C2)cc(OC)c1OC (configuration not stated),64.5% (active)
11,CCOc1ccccc1N1CCN(C(=O)C2c3ccccc3Oc3ccccc32)CC1,-0.5%
12,CC1=CC(C)(C)N(S(=O)(=O)c2ccc(F)cc2)c2ccc(C)cc21,61% (active)
13,COc1cc(C2C(C#N)=C(C)NC3=C2C(=O)c2ccccc23)cc(OC)c1OC (configuration not stated),68.6% (active)
14,COC(=O)c1sc(NC(=O)c2oc3ccccc3c2C)nc1C,-14.4%
15,CCOC(=O)c1c(NC(=O)CCl)sc(C(=O)N(CC)CC)c1C,53.8% (active)
16,CC(C)N(c1ccccc1)c1ccc(NC(=O)C2CCCO2)cc1 (configuration not stated),-3.8%
17,O=S(=O)(Nc1cccnc1)c1cccc(C(F)(F)F)c1,2.9%
18,O=C(NCc1cccs1)C1CCN(c2ccc(S(=O)(=O)N3CCOCC3)cc2Cl)CC1,67.8% (active)
19,COc1ccc(C2=NOC(C(=O)NCc3ccc(F)cc3)C2)cc1 (configuration not stated),7%
20,O=C(NCc1ccccn1)[C@@H]1C[C@H]1[C@@H](NP(=O)(c1ccccc1)c1ccccc1)c1ccccc1,-17.9%
21,CC1/C(=N/O)CC(c2ccccc2)N(C)C1c1ccccc1 (configuration not stated),-0.2%
22,CC(C)CNC(=O)C1CCN(c2ccc(S(=O)(=O)N3CCOCC3)cc2Cl)CC1,-20.4%
23,CCCCNC(=O)c1ccc2c(c1)N(CC)C(=O)c1ccccc1S2(=O)=O,-4.4%

row,SMILES,cytotoxicity
1,COc1ccccc1NS(=O)(=O)c1cc(Cl)ccc1OC,16.4%
2,CCOC(=O)c1[nH]c(C)c(C(=O)Nc2ccc(C)c(F)c2)c1C,-2.9%
3,CCOC(=O)N1CCN(C(=O)c2ccc(CS(=O)(=O)c3ccc(OC)cc3)o2)CC1,0.8%
4,COC(=O)C1CC(=O)N(CCc2c[nH]c3ccccc23)C1 (configuration not stated),2.6%
5,Cc1cc(NCCCn2ccnc2)n2ncc(-c3ccccc3)c2n1,-5.3%
6,CC(C)c1cc(Nc2cccc(O)c2)cc(C(C)C)c1O,2%
7,Nc1nc(SCc2ccc(Cl)cc2)[nH]c(=O)c1-c1ccccc1,1.6%
8,CCOC(=O)c1[nH]c(C)c(C(=O)OCC(=O)N2CCc3ccccc32)c1C,6.7%
9,O=C(NCc1ccc2c(c1)OCO2)c1ccc(CN2CCOCC2)cc1,-0.5%
10,Cc1ccsc1C(=O)N1CC(=O)Nc2ccccc21,-1.3%
11,Nc1nc(NCc2ccccc2)nc(-c2ccccc2)n1,12.3%
12,O=C(CSc1nnc(COc2ccc(Cl)cc2)o1)N1c2ccccc2CCc2ccccc21,62.4% (active)
13,CCOC(=O)C1=C(C)N(CCCC(=O)O)C(=O)NC1c1ccccc1OC(=O)c1cccs1 (configuration not stated),-19.7%
14,CCCCOC(=O)c1ccc(NC(=O)CSc2nncn2C)cc1,61.2% (active)
15,O=C(Nc1ccccn1)C(=O)N1CCCCC1,4.7%
16,CCN1C(=O)/C(=C2\C=Cc3ccccc3N2CC)OC1=S,5.1%
17,O=C1C2ON(c3ccc(Br)cc3)C(c3cccnc3)C2C(=O)N1C1CCCCC1 (configuration not stated),1.2%
18,CCCCOc1ccc(CSc2nncn2N)cc1,0.8%
19,Cc1ccc(NC(=O)/C(C#N)=C/c2cccs2)c(C)c1,-7.9%
20,C=CCn1c(SCc2c(C)noc2C)nc2ccccc2c1=O,60.3% (active)
21,CCN1/C(=C/c2ccc3ccccc3[n+]2CC)C=Cc2ccccc21,54.3% (active)
22,O=C(O)CCC(=O)c1c[nH]c2ccccc12,-4.6%
23,O=C(NC1CCCCCC1)c1cc2n(n1)C(C(F)(F)F)CC(c1ccco1)N2 (configuration not stated),-4.1%

row,SMILES,cytotoxicity
1,Cc1nn(C)c(C)c1NC(=O)c1ccnn1C,-16.7%
2,CCOC(=O)CSc1nc(-c2ccccc2)cc(C(F)(F)F)n1,-7.2%
3,CNC(=O)CSc1nc2nc(C)cc(C)n2n1,16.5%
4,COc1ccc(N2CCCCn3c2nc2c3c(=O)[nH]c(=O)n2C)cc1,3.8%
5,CCCCCCc1ccc(-c2ncc(N)cn2)cc1,97.1% (active)
6,Cc1cccc(N2CCN(C(=O)c3ccncc3)CC2)c1C,21.3%
7,O=C(Nc1nnc(C(F)(F)F)s1)c1cccnc1,24%
8,COc1ccc(OC)c(NS(=O)(=O)c2ccc(N3CCCC3=O)cc2)c1,60.6% (active)
9,CN1CC=C2C(C#N)=C(N)C(C#N)(C#N)[C@H](c3ccoc3)[C@H]2C1,-7.5%
10,Cc1cc2c(N)cccc2nn1,-9.9%
11,CN1C(=O)CSc2ccc(NC(=O)N3CCN(c4ccccn4)CC3)cc21,-6.2%
12,CC(/C=N/NC(=O)c1n[nH]c2c1CCC2)=C\c1ccccc1,71.7% (active)
13,CC(CCc1ccccc1)NC(=O)CSc1nnnn1C (configuration not stated),9.7%
14,Cn1c(=N)n(CC(O)c2cccc3ccccc23)c2ccccc21 (configuration not stated),57.8% (active)
15,O=C(COc1ccc(S(=O)(=O)Nc2ccccc2)cc1)N1CCOCC1,-4.7%
16,O=C(CCn1cccc1)Nc1ccccc1F,-5.1%
17,Cc1cc(NC(=O)CCCSc2nc(-c3ccco3)cc(C(F)(F)F)n2)no1,2.7%
18,Cc1ccc(Nc2cc(C)nn2-c2nc(C)cc(=O)[nH]2)cc1,65.9% (active)
19,N#CC1=C2SCC(O)(c3ccccc3)N2C(=O)CC1c1ccccc1 (configuration not stated),63.1% (active)
20,O=C(NCc1ccccc1)C1CCN(S(=O)(=O)N2CCCCCC2)CC1,-5.9%
21,OCCN1CCN(CCCN2c3ccccc3Sc3ccc(Cl)cc32)CC1,22.8%
22,OCCc1ccc(-c2ccc(Cl)cc2)o1,0.4%
23,COc1ccccc1NS(=O)(=O)c1ccc(Cl)cc1,11.9%
